Source: PubChem BioAssay AID662 (National Center for Advancing Translational Sciences (NCATS), 2007)
In all, about 71,000 compounds went through this assay and about 1,800 (2.5%) were called active. Not shown: some 26% with an inconclusive outcome. The sample as a whole holds a higher share of actives than the screen did. Values without a mark were called inactive. Calls come from the whole dose curve; as a rule, active = well fitted activation curve with a large enough effect in the signal ratio, with a control signal flat (not every such curve was filed as active); inconclusive = small, poorly fitted or top-dose-only effect, or effect the other way, or a change in a side signal; inactive = flat fitted curve, though single readings scatter; the % refers to the signal ratio.

Assay: Cell signaling CRE-BLA (Fsk stim); for activity change, negative = inhibition: % of control where 0% means no effect
Details: CHO CRE-bla reporter (cAMP response element driving beta-lactamase), forskolin EC10, beta-lactamase ratio; series mostly up to 38.2 µM; activity change, negative = inhibition: at the top concentration
Procedure, shortened: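 qHTS titration format; CRE-bla CHO reporter; stimulus EC10 NKH 477, a water-soluble forskolin. Read: CCF4 460/530 nm ratio. Potency expressed as AC50 for activators or inhibitors.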
Potency is the fitted concentration of half-maximal effect.

**Q.** For `Cc1nc(SCC(=O)Nc2cc(C)on2)c2c3c(sc2n1)CCCC3`, which Potency is on record?
**A.** 2.51 µM (active)

**Q.** For `CCc1cccc(C)c1NC(=O)CSc1nnc(-c2ccco2)n1N`, which “activity change, negative = inhibition” value is on record?
**A.** -6.03%

**Q.** With `COCCOC(=O)C1=C(C)NC(=O)CC1c1cc2c(cc1Br)OCO2` (centres undefined) as the compound, how does the “activity change, negative = inhibition” value read?
**A.** 4.43%

**Q.** For `Cc1cc(NC(=O)CN2CCCCC2C)nc2c1c(=O)oc1ccccc12` (centres undefined), which “activity change, negative = inhibition” value is on record?
**A.** 15.3%

**Q.** Which Potency does the source give for `CCOc1ncccc1C(=O)OCc1cn2cc(Cl)ccc2n1` here?
**A.** 10 µM (active)

**Q.** With `CC(=O)N1[C@H](C)C=C[C@]1(Cc1ccccc1)C(=O)NCc1ccccn1` as the compound, how does the “activity change, negative = inhibition” value read?
**A.** -6.46%

**Q.** Which Potency does the source give for `COC(=O)c1ccc(CSc2nc3ccccc3c(=O)n2-c2cccc(OC)c2)o1` here?
**A.** 5.01 µM (active)

**Q.** Which “activity change, negative = inhibition” value does the source give for `C=CC(=C)CCC=C(C)C` here?
**A.** 1.32%

**Q.** With `O=C(NCc1ccccc1)[C@H]1C[C@@H]1[C@H](NP(=O)(c1ccccc1)c1ccccc1)c1ccccc1` as the compound, how does the “activity change, negative = inhibition” value read?
**A.** -24.2%

**Q.** For `COc1cc(OC)c(NC(=O)c2ccc(Br)o2)cc1Cl`, which activity change, negative = inhibition is on record?
**A.** 19.3% [at 7.6 µM]

**Q.** Which “activity change, negative = inhibition” value does the source give for `COc1cc(Cl)c(C)cc1NC(=O)CSc1nnc(-c2cccnc2)n1Cc1ccco1` here?
**A.** -6.01%

**Q.** For `COC(CCN(C)C)(c1ccccc1)c1ccccc1`, which activity change, negative = inhibition is on record?
**A.** -22.8% [at 7.6 µM]

**Q.** Which “activity change, negative = inhibition” value does the source give for `COc1ccc(Oc2ncc3nc(-c4ccc(F)cc4)c(=O)n(C)c3n2)cc1` here?
**A.** -0.0632%

**Q.** With `O=C(O)Cc1ccc(NC(=O)c2cccs2)cc1` as the compound, how does the “activity change, negative = inhibition” value read?
**A.** -4.51%

**Q.** For `O=C(CCC(=O)OCC(F)(F)C(F)F)NCc1ccccc1`, which “activity change, negative = inhibition” value is on record?
**A.** -0.132%

**Q.** For `CCNc1ncc2ncc(=O)n(CCc3ccccc3)c2n1`, which “activity change, negative = inhibition” value is on record?
**A.** -12.5%

**Q.** Which Potency does the source give for `CC(=O)N1CCC(C(=O)Nc2nc(-c3ccccc3)ns2)CC1` here?
**A.** 10 µM (active)

**Q.** For `CC(C)(C)OC(=O)c1c(N)n(CCCN2CCCC2=O)c2nc3ccccc3nc12`, which Potency is on record?
**A.** 10 µM (active)

**Q.** For `COC(=O)Cn1cc(C(=O)c2cccs2)c2ccccc21`, which “activity change, negative = inhibition” value is on record?
**A.** -1.19%

**Q.** Which “activity change, negative = inhibition” value does the source give for `CCNC(=S)NCC` here?
**A.** 2.82%

**Q.** For `O=C(CN1C(=O)C2C3C=CC(C3)C2C1=O)NCC1COc2ccccc2O1` (centres undefined), which “activity change, negative = inhibition” value is on record?
**A.** -0.372%

**Q.** With `CCOC(=O)NC(C(F)(F)F)(C(F)(F)F)P(=O)(c1ccccc1)c1ccccc1` as the compound, how does the “activity change, negative = inhibition” value read?
**A.** -3.9%

**Q.** For `COC(=O)C1(Cc2ccccc2)C=C2C(=C(C)C(=O)C2C)CN1` (centres undefined), which “activity change, negative = inhibition” value is on record?
**A.** -7.33%

**Q.** With `CCOC(=O)CSc1nnc(-c2cccc(Br)c2)o1` as the compound, how does the “activity change, negative = inhibition” value read?
**A.** -0.588%

**Q.** Which Potency does the source give for `O=C(Nc1ccccc1N1CCCCC1)c1cccc(F)c1` here?
**A.** 12.6 µM (active)

**Q.** Which “activity change, negative = inhibition” value does the source give for `Cn1cc(S(=O)(=O)N2CCC(Cc3ccccc3)CC2)c(=O)n(C)c1=O` here?
**A.** -3.51%

**Q.** For `Cc1cccc(-n2nc3c(c2NC(=O)c2ccc(Br)o2)CSC3)c1C`, which “activity change, negative = inhibition” value is on record?
**A.** -9.63%

**Q.** With `CCOc1ccccc1Nc1nnc(SCC(=O)Nc2cc(C)on2)s1` as the compound, how does the “activity change, negative = inhibition” value read?
**A.** -11.6%

**Q.** With `COc1ccc(-n2nnc3c(=O)n(CC(=O)OCc4ccccc4)cnc32)cc1` as the compound, how does the “activity change, negative = inhibition” value read?
**A.** 6.57%

**Q.** Which Potency does the source give for `Cc1cccn2c(=O)c3cc(C#N)c(=O)n(CCCN4CCOCC4)c3nc12` here?
**A.** 10 µM (active)

**Q.** Which Potency does the source give for `COc1ccc(-c2nn3c(-c4ccccc4)nnc3s2)cc1OC` here?
**A.** 3.16 µM (active)

**Q.** With `O=C(Nc1ncccn1)c1cccs1` as the compound, how does the “activity change, negative = inhibition” value read?
**A.** -3.62%

**Q.** With `C=C(C)C1CC=C(C)C(O)C1` (centres undefined) as the compound, how does the “activity change, negative = inhibition” value read?
**A.** -2.45%

**Q.** For `Cc1ccccc1NC(=O)CNc1ccccc1N1CCCCC1`, which “activity change, negative = inhibition” value is on record?
**A.** -7.03%

**Q.** For `O=P(O)(CN1CCCCC1)CN1CCCCC1`, which “activity change, negative = inhibition” value is on record?
**A.** -2.2%

**Q.** For `CCc1c(O)nc(SCC(=O)N2CCCCC2)n(-c2ccccc2C)c1=O`, which “activity change, negative = inhibition” value is on record?
**A.** 3.32%

**Q.** For `COc1ccc(C(=O)NCc2cn3ccccc3n2)cc1`, which “activity change, negative = inhibition” value is on record?
**A.** -8.76%

**Q.** For `COc1cccc(-n2c(Cc3cc(=O)[nH]c(=O)[nH]3)nnc2SCC(=O)Nc2ccccc2)c1`, which “activity change, negative = inhibition” value is on record?
**A.** 0.481%

**Q.** Which “activity change, negative = inhibition” value does the source give for `CCCCn1c(CCCNC(=O)CC)nc2ccccc21` here?
**A.** -6.76%

**Q.** Which “activity change, negative = inhibition” value does the source give for `COc1ccc(-c2csc(N3CCN(Cc4ccc5c(c4)OCO5)CC3)n2)cc1` here?
**A.** -10.5%

**Q.** For `CSc1ccc(-c2c(C#N)c(N)nc3c2c(C)nn3-c2ccccc2)cc1`, which Potency is on record?
**A.** 10 µM (active)

**Q.** For `COC(=O)C1=C(C)N(C)C(C)=C(C(=O)OC)C1c1cccc(Br)c1`, which “activity change, negative = inhibition” value is on record?
**A.** 2.2%

**Q.** For `O=C1c2cccnc2C(=O)N1Cc1cccs1`, which “activity change, negative = inhibition” value is on record?
**A.** -18.3%

**Q.** With `CCCOC(=O)Nc1ccccc1C(N)=O` as the compound, how does the “activity change, negative = inhibition” value read?
**A.** 3.03%

**Q.** Which “activity change, negative = inhibition” value does the source give for `CCCCNC(=O)CSc1nccn1Cc1ccccc1` here?
**A.** -2.35%

**Q.** With `COC(=O)[C@H]1C[C@@H]1[C@H](NC(=O)Oc1ccc(F)cc1)c1ccccc1` as the compound, how does the “activity change, negative = inhibition” value read?
**A.** 1.37%

**Q.** With `COCC(C)n1c(SCc2ccc(C(=O)OC)o2)nc2ccccc2c1=O` (centres undefined) as the compound, how does the Potency read?
**A.** 10 µM (active)

**Q.** For `CCCn1c(=NC(C)=O)c(C(=O)OCC)cc2c(=O)n3ccccc3nc21`, which Potency is on record?
**A.** 10 µM (active)

**Q.** Which “activity change, negative = inhibition” value does the source give for `C=C(C)Cn1c(SCC(=O)NCc2ccco2)nc2sc3c(c2c1=O)CCC3` here?
**A.** 6.87%

**Q.** For `O=C(CC1(O)C(=O)N(CN2CCOCC2)c2ccccc21)c1ccccc1` (centres undefined), which “activity change, negative = inhibition” value is on record?
**A.** 1.72%

**Q.** Which “activity change, negative = inhibition” value does the source give for `Cn1c(=O)c2c(nc(CN3CCOCC3)n2Cc2ccccc2)n(C)c1=O` here?
**A.** 2.87%

**Q.** With `O=C(CC1CCCCC1)Nc1c2c(nn1-c1ccc(F)cc1)CS(=O)(=O)C2` as the compound, how does the “activity change, negative = inhibition” value read?
**A.** -0.0676%

**Q.** With `O=C(CN1CCOCC1)Nc1c(-c2ccccc2)c2cc(Br)ccc2[nH]c1=O` as the compound, how does the “activity change, negative = inhibition” value read?
**A.** -5.45%

**Q.** Which “activity change, negative = inhibition” value does the source give for `CC1CCCC(N2CCN(C(=O)c3ccc(F)cc3)CC2)C1` (centres undefined) here?
**A.** 0.17%
